Source: PubChem BioAssay (EPA / NIEHS)
Inconclusive results are not listed. Calls of active or inactive are those of the source. The calls were made as follows, unless noted: active = hit-call score of the fitted dose curve at least 0.9, where 1 is the maximum; inconclusive = response in the unintended direction; inactive = score below 0.9.

What was measured:
[1] = ATG_TAL_CIS: Attagene CIS-FACTORIAL HepG2 Assay for human TAL Basal Promoter (AID 2282966; active = hit-call score of the fitted dose curve at least 0.9, where 1 is the maximum; inactive = score below 0.9;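 also: background control endpoint measuring basal TAL promoter reporter mRNA not a specific factor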); details: HepG2 Attagene cis-factorial TAL promoter reporter; actives raise or lower the signal
How it was run: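 HepG2 cells transiently transfected with multiplexed cis-promoter reporter units, dosed 24 h. Reporter mRNA quantified by RT-PCR, 6-FAM labelling, HpaI digestion and capillary electrophoresis; TAL basal promoter serves as background control, fitted bidirectionally versus DMSO.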

[2] = ATG_TGFb_CIS: Attagene CIS-FACTORIAL HepG2 Assay for human Transforming Growth Factor (TGF) (AID 2282967; active = hit-call score of the fitted dose curve at least 0.9, where 1 is the maximum; inactive = score below 0.9); details: HepG2 Attagene CIS TGFb reporter, mRNA transcription; actives raise or lower the signal
How it was run: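 After a 24-hour incubation with compound, transfected HepG2 cells were lysed for RNA; reporter cDNA was amplified, fluorescently end-labeled and separated by CE. DMSO served as baseline for bidirectional fits.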

[3] = ATG_VDRE_CIS: Attagene CIS-FACTORIAL HepG2 Assay for human Vitamin D Receptor Element (VDRE) (AID 2282968; active = hit-call score of the fitted dose curve at least 0.9, where 1 is the maximum; inactive = score below 0.9); details: HepG2 VDRE cis-reporter transcription, actives raise or lower the signal
How it was run: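 RT-PCR/CE readout of reporter mRNA; HepG2, transient transfection, 24 h dosing; DMSO baseline; bidirectional analysis.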

[4] = molecular target: Nuclear receptor subfamily 1 group I member 3 (Homo sapiens) (UniProt Q14994); test: ATG_CAR_TRANS: Attagene TRANS-FACTORIAL HepG2 Assay for human Constitutive Androstane Receptor (CAR) (AID 2282969); details: HepG2 Attagene TRANS-FACTORIAL CAR reporter;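 also: activators raise reporter mRNA above DMSO so AC50 marks induction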
Sequence of Nuclear receptor subfamily 1 group I member 3 (Homo sapiens) (Q14994 whole entry, looked up, the tested form may be a part): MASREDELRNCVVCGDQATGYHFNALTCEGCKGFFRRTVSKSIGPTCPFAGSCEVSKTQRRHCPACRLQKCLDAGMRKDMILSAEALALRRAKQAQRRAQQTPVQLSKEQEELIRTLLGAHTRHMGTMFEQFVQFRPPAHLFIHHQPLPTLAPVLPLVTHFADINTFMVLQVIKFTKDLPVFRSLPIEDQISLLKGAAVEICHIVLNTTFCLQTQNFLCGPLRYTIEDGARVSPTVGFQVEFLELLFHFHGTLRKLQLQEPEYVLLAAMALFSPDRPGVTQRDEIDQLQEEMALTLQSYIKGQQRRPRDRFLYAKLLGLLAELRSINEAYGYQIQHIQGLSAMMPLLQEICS
How it was run: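 HepG2 cells transiently transfected with multiplexed GAL4-UAS reporter units expressing chimeric NR-Gal4 proteins; compound exposure 24 h. Reporter mRNA measured by RT-PCR, 6-FAM labelling, HpaI digestion and capillary electrophoresis; gain-of-signal fitted against DMSO baseline.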

[5] = molecular target: Glucocorticoid receptor (Homo sapiens) (UniProt P04150); test: ATG_GR_TRANS: Attagene TRANS-FACTORIAL HepG2 Assay for human Glucocorticoid Receptor (GR) (AID 2282978); details: HepG2 Attagene TRANS GR reporter, mRNA transcription;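 also: activators score as hits since higher reporter transcript over DMSO is fitted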
Sequence of Glucocorticoid receptor (Homo sapiens) (P04150 whole entry, looked up): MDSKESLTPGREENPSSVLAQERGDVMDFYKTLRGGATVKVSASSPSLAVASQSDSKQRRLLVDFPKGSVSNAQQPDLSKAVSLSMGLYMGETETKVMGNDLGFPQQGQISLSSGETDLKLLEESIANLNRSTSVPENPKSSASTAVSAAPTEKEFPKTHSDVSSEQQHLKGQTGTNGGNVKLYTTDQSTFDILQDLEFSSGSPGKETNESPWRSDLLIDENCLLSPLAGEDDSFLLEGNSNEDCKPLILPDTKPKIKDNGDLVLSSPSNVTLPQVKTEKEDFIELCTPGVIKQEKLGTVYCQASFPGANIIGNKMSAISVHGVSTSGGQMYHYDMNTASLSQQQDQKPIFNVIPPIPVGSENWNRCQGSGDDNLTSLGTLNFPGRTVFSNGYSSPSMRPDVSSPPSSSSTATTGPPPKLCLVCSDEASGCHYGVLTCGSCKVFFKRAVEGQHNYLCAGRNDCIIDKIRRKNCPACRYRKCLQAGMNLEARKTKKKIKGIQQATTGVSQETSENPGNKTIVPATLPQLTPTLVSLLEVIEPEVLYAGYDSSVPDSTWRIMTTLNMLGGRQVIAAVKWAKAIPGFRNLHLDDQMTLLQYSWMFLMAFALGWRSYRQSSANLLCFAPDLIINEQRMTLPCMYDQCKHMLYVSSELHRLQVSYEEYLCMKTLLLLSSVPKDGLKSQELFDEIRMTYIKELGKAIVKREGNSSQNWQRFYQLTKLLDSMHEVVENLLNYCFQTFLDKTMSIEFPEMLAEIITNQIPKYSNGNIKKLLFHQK
How it was run: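 After 24 h incubation with test chemical, transfected HepG2 cells were lysed for RNA; reporter cDNA was amplified, FAM-labelled, HpaI-digested and sized on a capillary analyser. Signal gain relative to DMSO was scored.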

[6] = molecular target: Oxysterols receptor LXR-alpha (Homo sapiens) (UniProt Q13133); test: ATG_LXRa_TRANS: Attagene TRANS-FACTORIAL HepG2 Assay for human Liver X Receptor alpha (LXRa) (AID 2282980); details: HepG2 Attagene TRANS reporter, LXRa transactivation
Sequence of Oxysterols receptor LXR-alpha (Homo sapiens) (Q13133 whole entry, looked up, the tested form may be a part): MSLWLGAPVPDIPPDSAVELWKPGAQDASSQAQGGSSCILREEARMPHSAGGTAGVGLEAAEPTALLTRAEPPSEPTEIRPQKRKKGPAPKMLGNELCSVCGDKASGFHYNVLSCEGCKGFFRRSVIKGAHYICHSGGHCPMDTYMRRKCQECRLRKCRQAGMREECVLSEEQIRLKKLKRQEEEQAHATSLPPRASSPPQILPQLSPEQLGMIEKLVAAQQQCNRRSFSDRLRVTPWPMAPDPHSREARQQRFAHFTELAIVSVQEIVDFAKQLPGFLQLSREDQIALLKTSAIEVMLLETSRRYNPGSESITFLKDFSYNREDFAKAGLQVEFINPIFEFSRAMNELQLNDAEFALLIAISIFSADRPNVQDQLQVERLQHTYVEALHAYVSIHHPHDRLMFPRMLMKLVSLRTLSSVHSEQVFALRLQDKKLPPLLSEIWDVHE
How it was run: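 HepG2 cells transiently transfected with GAL4-UAS reporter units for chimeric NR-Gal4 proteins, exposed to chemicals for 24 h. Reporter mRNA quantified by RT-PCR and capillary electrophoresis; gain of signal fitted relative to DMSO.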

[7] = molecular target: Hepatocyte nuclear factor 4-alpha (Homo sapiens) (UniProt P41235); test: ATG_HNF4a_TRANS: Attagene TRANS-FACTORIAL HepG2 Assay for human Hepatocyte Nuclear Factor 4 alpha (HNF4a) (AID 2282982); details: HepG2 HNF4a transactivation reporter, mRNA readout
How it was run: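 Cells used were human HepG2, transiently carrying GAL4-UAS reporter units read out against exogenous NR-GAL4 chimeras. Reporter transcript levels after 24 h dosing were quantified by fluorescent RT-PCR and capillary electrophoresis.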

[8] = ATG_M_06_TRANS: Attagene TRANS-FACTORIAL HepG2 Assay for M06 Transcription Factor (Internal Marker) (AID 2282983); details: HepG2 Attagene TRANS M06 internal marker reporter
How it was run: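 HepG2 cells transiently transfected with GAL4-UAS multiple reporter units, dosed 24 h. Reporter RNA reverse-transcribed, PCR-amplified, 6-FAM-labeled, HpaI-digested and quantified by capillary electrophoresis; this internal-marker signal fitted upward relative to DMSO.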

[9] = ATG_M_32_TRANS: Attagene TRANS-FACTORIAL HepG2 Assay for M32 Transcription Factor (Internal Marker) (AID 2282984); details: HepG2 Attagene TRANS M32 internal marker reporter
How it was run: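 Human hepatoma HepG2, transient MRTU transfection, 24 h treatment. RNA → RT-PCR → fluorescent primer extension → HpaI digest (2 h, 37 C) → CE. Positive-direction fit vs DMSO.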

[10] = molecular target: Nuclear receptor subfamily 4 group A member 2 (Homo sapiens) (UniProt P43354); test: ATG_NURR1_TRANS: Attagene TRANS-FACTORIAL HepG2 Assay for human Nuclear Receptor Related Protein 1 (NURR1) (AID 2282985); details: HepG2 Attagene TRANS reporter, mRNA readout
Sequence of Nuclear receptor subfamily 4 group A member 2 (Homo sapiens) (P43354 whole entry, looked up): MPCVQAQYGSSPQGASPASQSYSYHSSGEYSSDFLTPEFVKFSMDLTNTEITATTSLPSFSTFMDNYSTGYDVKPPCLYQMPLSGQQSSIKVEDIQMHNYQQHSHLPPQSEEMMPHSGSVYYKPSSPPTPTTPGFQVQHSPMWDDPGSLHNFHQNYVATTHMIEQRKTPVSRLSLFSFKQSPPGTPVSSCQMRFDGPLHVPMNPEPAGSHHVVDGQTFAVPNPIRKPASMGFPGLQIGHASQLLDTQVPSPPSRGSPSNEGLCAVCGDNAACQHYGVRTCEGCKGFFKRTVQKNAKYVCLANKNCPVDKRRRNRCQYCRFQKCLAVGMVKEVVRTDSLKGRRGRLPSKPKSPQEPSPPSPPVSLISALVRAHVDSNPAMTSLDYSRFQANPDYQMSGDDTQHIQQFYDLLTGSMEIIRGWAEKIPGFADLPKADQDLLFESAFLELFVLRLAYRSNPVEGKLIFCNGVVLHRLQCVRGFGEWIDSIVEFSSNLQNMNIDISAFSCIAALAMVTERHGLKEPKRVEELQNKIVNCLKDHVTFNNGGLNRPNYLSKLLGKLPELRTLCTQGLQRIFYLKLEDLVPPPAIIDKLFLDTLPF
How it was run: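 After 24 h chemical dosing, total RNA from transiently transfected HepG2 cells was reverse-transcribed and reporter cDNA PCR-amplified, FAM-labelled and analysed by capillary electrophoresis. Activity fitted in positive direction, DMSO as negative control.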

[11] = molecular target: Transcriptional activator Myb (Homo sapiens) (UniProt P10242); test: ATG_Myb_CIS: Attagene CIS-FACTORIAL HepG2 Assay for human Myeloblastosis (Myb) Proto-Oncogene Transcription Factor (AID 2282986; active = hit-call score of the fitted dose curve at least 0.9, where 1 is the maximum; inactive = score below 0.9); details: HepG2 Attagene CIS-FACTORIAL Myb reporter transcription; actives raise or lower the signal
Sequence of Transcriptional activator Myb (Homo sapiens) (P10242 whole entry, looked up): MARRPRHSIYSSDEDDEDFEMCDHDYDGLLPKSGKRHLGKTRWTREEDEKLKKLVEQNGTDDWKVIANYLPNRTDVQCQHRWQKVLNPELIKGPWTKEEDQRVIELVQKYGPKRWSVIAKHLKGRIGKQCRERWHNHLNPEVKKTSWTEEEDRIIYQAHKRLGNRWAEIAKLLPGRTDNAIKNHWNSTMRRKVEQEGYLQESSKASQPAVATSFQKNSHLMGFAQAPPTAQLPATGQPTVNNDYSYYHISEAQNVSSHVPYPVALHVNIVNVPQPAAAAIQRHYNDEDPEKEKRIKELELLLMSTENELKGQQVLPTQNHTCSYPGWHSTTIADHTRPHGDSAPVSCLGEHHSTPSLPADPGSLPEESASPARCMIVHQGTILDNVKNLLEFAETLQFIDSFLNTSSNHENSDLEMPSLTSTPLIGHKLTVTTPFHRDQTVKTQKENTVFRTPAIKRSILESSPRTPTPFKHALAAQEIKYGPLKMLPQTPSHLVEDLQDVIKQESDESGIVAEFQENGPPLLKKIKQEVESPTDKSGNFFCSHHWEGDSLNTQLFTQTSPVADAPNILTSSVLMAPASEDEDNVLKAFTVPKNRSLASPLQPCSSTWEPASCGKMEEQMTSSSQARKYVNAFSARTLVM
How it was run: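 After 24 h of compound dosing, total RNA from transfected HepG2 cells is reverse-transcribed and the reporter sequences amplified, labeled and separated by capillary electrophoresis. Values come from bidirectional fitting against DMSO.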

[12] = molecular target: Nuclear respiratory factor 1 (Homo sapiens) (UniProt Q16656); test: ATG_NRF1_CIS: Attagene CIS-FACTORIAL HepG2 Assay for human Nuclear Respiratory Factor 1 (NRF1) Orphan Gene (AID 2282987; active = hit-call score of the fitted dose curve at least 0.9, where 1 is the maximum; inactive = score below 0.9); details: HepG2 NRF1 cis-element reporter, Attagene multiplex; actives raise or lower the signal
Sequence of Nuclear respiratory factor 1 (Homo sapiens) (Q16656 whole entry, looked up): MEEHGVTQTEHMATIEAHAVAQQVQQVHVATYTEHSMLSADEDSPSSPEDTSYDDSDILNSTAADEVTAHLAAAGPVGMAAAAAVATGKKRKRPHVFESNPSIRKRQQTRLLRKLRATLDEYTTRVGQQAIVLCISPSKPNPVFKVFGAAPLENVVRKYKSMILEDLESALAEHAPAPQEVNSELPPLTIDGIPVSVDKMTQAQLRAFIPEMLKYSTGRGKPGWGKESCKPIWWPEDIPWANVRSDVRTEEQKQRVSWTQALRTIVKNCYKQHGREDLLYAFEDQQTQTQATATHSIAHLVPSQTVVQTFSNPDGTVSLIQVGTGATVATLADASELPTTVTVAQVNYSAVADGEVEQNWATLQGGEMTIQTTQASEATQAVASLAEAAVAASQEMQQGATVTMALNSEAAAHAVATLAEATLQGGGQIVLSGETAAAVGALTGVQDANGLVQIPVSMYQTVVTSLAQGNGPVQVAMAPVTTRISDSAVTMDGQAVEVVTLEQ
How it was run: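 Measured: fluorescent reporter-specific RT-PCR products from transfected HepG2 cells, separated by capillary electrophoresis. Exposure lasted 24 h. Analysis used bidirectional curve fitting with DMSO as negative control.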

[13] = molecular target: Steroid hormone receptor ERR1 (Homo sapiens) (UniProt P11474); test: ATG_ERRa_TRANS: Attagene TRANS-FACTORIAL HepG2 Assay for human Estrogen-Related Receptor alpha (ERRa) (AID 2282971); details: HepG2 Attagene TRANS reporter, ERRa transactivation
How it was run: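 HepG2 cells transiently transfected with GAL4-UAS reporter units and chimeric NR-Gal4 constructs; after 24 hour compound incubation, reporter mRNA quantified by RT-PCR, fluorescent labelling and capillary electrophoresis, gain of signal versus DMSO.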

[14] = molecular target: X-box-binding protein 1 (Homo sapiens) (UniProt P17861); test: ATG_Xbp1_CIS: Attagene CIS-FACTORIAL HepG2 Assay for human X-box Binding Protein 1 (XBP1) (AID 2282972; active = hit-call score of the fitted dose curve at least 0.9, where 1 is the maximum; inactive = score below 0.9); details: HepG2 XBP1 cis-element reporter, Attagene multiplex; actives raise or lower the signal
Sequence of X-box-binding protein 1 (Homo sapiens) (P17861 whole entry, looked up): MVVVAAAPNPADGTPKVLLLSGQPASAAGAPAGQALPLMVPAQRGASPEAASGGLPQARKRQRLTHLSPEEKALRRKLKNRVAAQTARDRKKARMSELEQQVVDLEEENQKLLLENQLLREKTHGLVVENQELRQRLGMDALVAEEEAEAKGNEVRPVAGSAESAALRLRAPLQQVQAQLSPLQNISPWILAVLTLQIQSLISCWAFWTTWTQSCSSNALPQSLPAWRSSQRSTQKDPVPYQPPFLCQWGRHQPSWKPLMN
How it was run: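 HepG2, transient MRTU transfection (cis-promoter driven), 24 h compound exposure. Total RNA → oligo(dT) RT → PCR → 6-FAM labeling → HpaI cut → CE. Bidirectional fit vs DMSO.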

[15] = ATG_M_19_TRANS: Attagene TRANS-FACTORIAL HepG2 Assay for M19 Transcription Factor (Internal Marker) (AID 2282974); details: HepG2 Attagene TRANS-FACTORIAL M19 internal marker reporter
How it was run: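 Transfected HepG2 (GAL4-UAS MRTUs), 24 h compound, TriZol RNA, DNase-treated RT, reporter PCR, FAM label, HpaI digest, CE fluorescence; gain vs DMSO.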

[16] = molecular target: Estrogen-related receptor gamma (Homo sapiens) (UniProt P62508); test: ATG_ERRg_TRANS: Attagene TRANS-FACTORIAL HepG2 Assay for human Estrogen-Related Receptor gamma (ERRg) (AID 2282977); details: HepG2 Attagene TRANS reporter, ERRg transactivation;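 also: hits increase reporter signal over DMSO so potencies reflect activators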
Sequence of Estrogen-related receptor gamma (Homo sapiens) (P62508 whole entry, looked up, the tested form may be a part): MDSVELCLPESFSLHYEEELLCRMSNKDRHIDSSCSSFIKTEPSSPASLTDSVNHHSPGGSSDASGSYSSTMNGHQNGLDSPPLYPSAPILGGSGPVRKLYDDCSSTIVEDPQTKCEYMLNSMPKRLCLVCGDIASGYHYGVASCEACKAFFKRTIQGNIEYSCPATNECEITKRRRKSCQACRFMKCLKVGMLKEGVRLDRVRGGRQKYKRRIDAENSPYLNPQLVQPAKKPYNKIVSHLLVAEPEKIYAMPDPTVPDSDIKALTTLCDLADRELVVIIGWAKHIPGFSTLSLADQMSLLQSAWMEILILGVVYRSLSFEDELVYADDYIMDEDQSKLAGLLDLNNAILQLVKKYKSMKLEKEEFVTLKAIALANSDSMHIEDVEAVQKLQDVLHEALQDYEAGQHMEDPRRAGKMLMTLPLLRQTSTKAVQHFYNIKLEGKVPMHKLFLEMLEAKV
How it was run: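 Transfect HepG2 with multiple GAL4-UAS reporter transcription units; dose chemicals 24 h; isolate RNA, reverse-transcribe with oligo(dT), PCR-amplify, label with 6-FAM, digest with HpaI; size fragments by capillary electrophoresis. DMSO serves as negative control.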

[17] = molecular target: Oxysterols receptor LXR-beta (Homo sapiens) (UniProt P55055); test: ATG_LXRb_TRANS: Attagene TRANS-FACTORIAL HepG2 Assay for human Liver X Receptor beta (LXRb) (AID 2282981); details: HepG2 Attagene TRANS GAL4-LXRb reporter, mRNA
Sequence of Oxysterols receptor LXR-beta (Homo sapiens) (P55055 whole entry, looked up, the tested form may be a part): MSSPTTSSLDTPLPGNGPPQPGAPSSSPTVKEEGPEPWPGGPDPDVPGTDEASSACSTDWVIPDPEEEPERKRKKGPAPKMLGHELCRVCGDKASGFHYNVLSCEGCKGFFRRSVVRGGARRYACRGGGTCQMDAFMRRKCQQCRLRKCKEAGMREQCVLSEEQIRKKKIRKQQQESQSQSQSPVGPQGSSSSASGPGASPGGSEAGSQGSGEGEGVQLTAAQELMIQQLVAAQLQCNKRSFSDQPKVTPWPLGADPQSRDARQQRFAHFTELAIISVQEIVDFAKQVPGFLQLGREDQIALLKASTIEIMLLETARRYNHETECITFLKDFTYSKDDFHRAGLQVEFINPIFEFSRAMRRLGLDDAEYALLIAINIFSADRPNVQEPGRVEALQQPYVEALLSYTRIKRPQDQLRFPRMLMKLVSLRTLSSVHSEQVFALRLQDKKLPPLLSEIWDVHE
How it was run: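 In this TRANS format, exogenous chimeric NR-Gal4 protein activity, not endogenous factors, drives reporter expression in transfected human HepG2 cells. Exposure lasted 24 h; reporter mRNA was read by fluorescent capillary electrophoresis.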

[18] = molecular target: Estrogen receptor (Homo sapiens) (UniProt P03372); test: ATG_ERa_TRANS: Attagene TRANS-FACTORIAL HepG2 Assay for human Estrogen Receptor alpha (ERa) (AID 2282970); details: HepG2 Attagene TRANS ERa GAL4 reporter, mRNA
How it was run: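 HepG2 cells transiently transfected with multiplexed GAL4-UAS reporter units read out chimeric NR-Gal4 activity. After 24 h compound exposure, reporter mRNA was quantified by RT-PCR, 6-FAM labeling, HpaI digestion and capillary electrophoresis, relative to DMSO.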

[19] = ATG_GAL4_TRANS: Attagene TRANS-FACTORIAL HepG2 Assay for GAL4 (Internal Marker) (AID 2282976); details: HepG2 Attagene TRANS GAL4 internal marker reporter
How it was run: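 Background-control readout: GAL4-UAS reporter transcript in transiently transfected HepG2 cells after 24 h compound exposure. Measured by RT-PCR, 6-FAM primer extension, HpaI digest and capillary electrophoresis; gain-of-signal fit versus DMSO.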

[20] = molecular target: Bile acid receptor (Homo sapiens) (UniProt Q96RI1); test: ATG_FXR_TRANS: Attagene TRANS-FACTORIAL HepG2 Assay for Farnesoid X Receptor (FXR) (AID 2282979); details: HepG2 Attagene TRANS FXR-GAL4 reporter transcription;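 also: hits raise reporter mRNA above DMSO so AC50 marks FXR activation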
Sequence of Bile acid receptor (Homo sapiens) (Q96RI1 whole entry, looked up, the tested form may be a part): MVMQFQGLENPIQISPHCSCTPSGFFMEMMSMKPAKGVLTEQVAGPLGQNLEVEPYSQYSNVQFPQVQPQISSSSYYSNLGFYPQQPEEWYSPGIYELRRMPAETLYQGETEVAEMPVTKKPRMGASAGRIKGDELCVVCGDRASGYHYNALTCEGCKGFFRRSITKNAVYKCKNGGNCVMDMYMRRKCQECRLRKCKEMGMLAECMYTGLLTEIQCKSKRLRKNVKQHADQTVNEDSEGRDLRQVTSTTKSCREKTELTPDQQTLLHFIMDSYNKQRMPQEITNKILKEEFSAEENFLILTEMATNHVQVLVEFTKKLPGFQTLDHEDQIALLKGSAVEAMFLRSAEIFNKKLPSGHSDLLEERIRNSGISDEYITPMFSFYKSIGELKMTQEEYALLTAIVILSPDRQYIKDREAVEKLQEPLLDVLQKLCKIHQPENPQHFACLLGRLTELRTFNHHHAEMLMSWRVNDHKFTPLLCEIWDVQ
How it was run: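 HepG2 cells were transiently transfected with GAL4-UAS reporters driven by chimeric NR-Gal4 proteins and dosed for 24 h. Reporter mRNA was quantified by RT-PCR, fluorescent labelling, HpaI digestion and capillary electrophoresis, with gain of signal scored versus DMSO.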

Measured: AC50

CC=Cc1ccc(OCC)c(O)c1
inactive: [1] | [2] | [3] | [4] | [5] | [6] | [7] | [8] | [9] | [10] | [11] | [12]

COC(C)(C)CCCC(C)CC=O (stereo not given)
inactive: [1] | [2] | [3] | [13] | [14] | [15] | [16] | [5] | [17] | [7] | [11] | [12]

CCCCCCCCCCCC(=O)OCC(O)CO (stereo not given)
inactive: [1] | [2] | [3] | [18] | [14] | [19] | [17] | [8] | [9] | [11] | [12]

CC1(C)COCN1
inactive: [1] | [2] | [3] | [4] | [15] | [19] | [20] | [6] | [17] | [7] | [9] | [11] | [12]

CC(C)=CCCC(C)CCOC=O (stereo not given)
inactive: [1] | [2] | [3] | [4] | [14] | [20] | [7] | [8] | [9] | [11] | [12]

C[Si]1(C)O[Si](C)(C)O[Si](C)(C)O1
inactive: [1] | [2] | [3] | [4] | [15] | [19] | [16] | [20] | [10] | [11] | [12]

c1ccc(CN(Cc2ccccc2)Cc2ccccc2)cc1
inactive: [1] | [2] | [3] | [4] | [14] | [6] | [17] | [8] | [11]

Brc1ccc(Br)c(Br)c1
inactive: [1] | [2] | [3] | [18] | [14] | [15] | [9] | [11] | [12]

CCCCOC(=O)CCCCCCCC(=O)OCCCC
inactive: [1] | [2] | [3] | [13] | [14] | [19] | [16] | [20] | [6] | [17] | [8] | [9] | [10] | [11] | [12]

N#Cc1ccc(CC(=O)c2cccc(C(F)(F)F)c2)cc1
active: [3] 26.3 µM | [10] 100 µM | [12] 100 µM
inactive: [1] | [2] | [4] | [16] | [5] | [7] | [8] | [9] | [11]
